Measurements reported in the supplement of paper PMC3334620.
The full ranking holds about 33,000 sequences; the median of “E-score (-0.5 to 0.5)” is about -0.054, and the highest 2% start at about 0.35. This is one part of a sample in which the highest values are shown more often than they occur.

molecular target: T1, Stb5 (UniProt P38699); test: PBM E-score (8-mer binding enrichment) (E-score (-0.5 to 0.5)); higher = stronger / more preferred TF binding; conditions: protein concentration: 200 nM; construct: GST-full length
T1 sequence: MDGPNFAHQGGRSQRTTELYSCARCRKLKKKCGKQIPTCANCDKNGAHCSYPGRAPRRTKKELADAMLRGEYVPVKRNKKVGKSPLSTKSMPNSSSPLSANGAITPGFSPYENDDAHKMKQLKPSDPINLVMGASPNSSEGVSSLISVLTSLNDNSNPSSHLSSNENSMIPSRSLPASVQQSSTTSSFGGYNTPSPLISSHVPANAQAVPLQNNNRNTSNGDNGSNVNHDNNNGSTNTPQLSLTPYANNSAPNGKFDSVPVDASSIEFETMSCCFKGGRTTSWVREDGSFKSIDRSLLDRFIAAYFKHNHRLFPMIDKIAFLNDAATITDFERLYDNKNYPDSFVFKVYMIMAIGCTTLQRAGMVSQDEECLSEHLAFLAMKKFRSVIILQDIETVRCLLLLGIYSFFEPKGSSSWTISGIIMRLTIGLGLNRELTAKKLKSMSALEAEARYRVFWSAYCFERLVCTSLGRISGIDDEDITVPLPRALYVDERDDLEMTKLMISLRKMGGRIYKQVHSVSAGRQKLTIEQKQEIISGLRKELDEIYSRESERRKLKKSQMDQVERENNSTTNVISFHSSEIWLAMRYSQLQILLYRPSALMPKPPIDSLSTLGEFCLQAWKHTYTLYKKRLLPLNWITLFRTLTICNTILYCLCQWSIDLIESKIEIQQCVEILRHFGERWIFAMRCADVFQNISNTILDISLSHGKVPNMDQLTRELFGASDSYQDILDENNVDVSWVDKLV
Method: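 Universal 'all 10-mer' protein binding microarrays (Agilent AMADID 015681) probed with GST-tagged S. cerevisiae TFs (full-length or DBD) made by in vitro transcription/translation (PURExpress), about 100-200 nM. Bound TF was detected with fluorescent anti-GST. Each ungapped 8-mer (which stands for itself and its reverse complement) is scored by the PBM enrichment score (E-score), a modified Wilcoxon-Mann-Whitney statistic from -0.5 to +0.5, computed with the Universal PBM Analysis Suite. Scale: above 0.35 generally sequence-specific binding.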

Sequence | PBM E-score
CGGACATA | 0.474
AGTCGTAC | -0.189
ACAGCGGG | 0.332
ACCTCCGG | 0.372
CTCCGACC | 0.375
TACCGCCA | 0.323
TCTTTCAA | -0.0737
ACGGGGTC | 0.362
CTCGGTGC | 0.148
CTCGGACA | 0.233
CGGGGACC | 0.051
AGCGGTGG | 0.346
ACCGGCGC | 0.336
AATCGGTG | 0.405
CGGATCTC | 0.103
CAGCGGAC | 0.332
AGACCTTC | -0.109
ATCCCGGG | 0.299
GGGGTTTA | 0.329
ACCCACTA | 0.0277
CTGGTTAA | -0.102
ACCGGGCC | 0.306

Sequence | PBM E-score
GACTATAC | 0.0897
TCCGCGGA | 0.144
CGGTGAAC | 0.177
CAGCAGGA | -0.194
AAATGCCC | 0.0775
TGTATTAA | -0.0825
AGCTACAG | -0.215
AGCACCGG | 0.421
AGCACCAC | -0.0526
ACAATTCG | -0.00889
CACACCAC | -0.199
AGGCCTCA | -0.264
GGGACTAA | 0.246
AACCGCTC | 0.119
AGCTCGAA | -0.0836
AACTCCCG | 0.248
ATCACCGC | 0.447
ATCCGGAC | 0.258
GCGCGGCA | 0.237
CGCTTACG | 0.123
ACAGTAAT | -0.154
CGCCGCTA | 0.412

Sequence | PBM E-score
CAGCGGGC | 0.224
TAAATCGA | -0.267
GAGTCCGA | 0.286
CGGCAATA | 0.454
GGTGTTTA | 0.425
TCGTGGAA | 0.00034
ATCACCTC | 0.0381
AGGGCGAG | -0.295
ATTGTCCG | 0.372
CATAGCGC | 0.161
CGGTTATA | 0.37
AACCGTTA | -0.101
CAATAGCC | 0.0314
ATAACACC | 0.461
CAAGGCTG | -0.26
CTGACAGA | -0.0917
GATGATAA | 0.0422
CGCCGACA | 0.354
TCCACCGA | 0.176
AACACCCA | -0.0193
CTTCCCTA | -0.161
AGTATTAA | -0.0112

Sequence | PBM E-score
AAACCCCT | 0.153
AACACATA | -0.222
CGCCCGAC | 0.33
GCAAAGGC | 0.115
AGTCCGGC | 0.38
CGGAGGTA | 0.434
CGCTAGAG | 0.0369
GAGCCAGC | 0.00015
CACCGCCA | 0.408
CCCCCGTC | 0.233
CACGACGG | 0.168
GAATTAAC | -0.0887
GTCGCCGA | 0.19
CCCCGTGA | 0.146
AATGAGAG | -0.228
AATGAATA | 0.0406
CCAGGAGG | -0.238
AGCGATGC | -0.112
ATGCTAAC | -0.0894
CCGCGCGA | 0.168
